From the supplement of paper PMC6607015
Counter-ions that a name gives are not always drawn.

What was measured:
Settings in all cases: compound concentration in added solution (µM; 5 µl added to 20 µl cells): 10; 18 h
[1] = system: A431; assay: LBPA endosome anti-LBPA integrated intensity (sum per cell), Z-score; higher = more LBPA staining
How it was run: (§1)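 Per-cell integrated LBPA or filipin intensity, whole-cell or within LBPA endosomes, is expressed as Z-scores normalised in AcuityXpress. HeLa MZ or A431 cells, 3,500 per well in 20 µl, sat on 5 µl of 10 µM compound solution in duplicate 384-well imaging plates for 18 h. They were then fixed in 4% PFA, stained, imaged in four 20× fields per well and segmented using MetaXpress.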

[2] = system: HeLa MZ; assay: as above
How it was run: as §1

[3] = system: A431; assay: whole-cell filipin (free cholesterol) integrated intensity, Z-score; higher = more cholesterol staining
How it was run: as §1

[4] = system: HeLa MZ; assay: as above
How it was run: as §1

[5] = system: A431; assay: filipin (cholesterol) integrated intensity within LBPA endosomes, Z-score; higher = more cholesterol in LBPA endosomes
How it was run: as §1

[6] = system: HeLa MZ; assay: as above
How it was run: as §1

Row | Compound | LBPA endosome anti-LBPA integrated intensity (z-score) [1] | LBPA endosome anti-LBPA integrated intensity (z-score) [2] | whole-cell filipin (z-score) [3] | whole-cell filipin (z-score) [4] | filipin (z-score) [5] | filipin (z-score) [6]
1 | C[C@]12CCC(=O)C=C1CC[C@@H]1[C@@H]2[C@@H](O)C[C@@]2(C)[C@H]1CC[C@]2(O)C(=O)CO [Hydrocortisone base] | -0.41 | -0.249 | -0.675 | -0.6 | -0.327 | -0.44
2 | O=C(O)c1ccccc1C(=O)Nc1ccc(S(=O)(=O)Nc2nccs2)cc1 [Phthalylsulfathiazole] | -0.455 | -0.249 | -0.41 | -0.101 | -0.471 | -0.557
3 | CO[C@H]1C[C@H](O[C@H]2[C@H](C)[C@@H](O[C@@H]3O[C@H](C)C[C@H](N(C)C)[C@H]3OC(C)=O)[C@@H](C)C[C@@]3(CO3)C(=O)[C@H](C)[C@@H](OC(C)=O)[C@@H](C)[C@@H](C)OC(=O)[C@@H]2C)O[C@@H](C)[C@@H]1OC(C)=O [Troleandomycin] | -0.105 | 0.938 | -0.701 | -0.492 | -0.249 | -0.17
4 | CCCCOc1ccc(CC(=O)NO)cc1 [Bufexamac] | -0.196 | -0.501 | -0.337 | -0.569 | -0.313 | -0.483
5 | C=CC(N)CCC(=O)O (stereo not drawn) [Vigabatrin] | -0.513 | -0.602 | -1.01 | -0.729 | -0.566 | -0.59
6 | CCOc1ccccc1OC(c1ccccc1)C1CNCCO1 (stereo not drawn) [Reboxetine mesylate] | -0.315 | 0.133 | -0.477 | -0.595 | -0.205 | -0.384
7 | O=C1CCc2ccc(OCCCCN3CCN(c4cccc(Cl)c4Cl)CC3)cc2N1 [Aripiprazole] | 3.32 | 2.8 | 2.88 | 2.45 | 3.23 | 4.07
8 | CCCCCN(CCCCC)C(=O)C(CCC(=O)O)NC(=O)c1ccc(Cl)c(Cl)c1 (stereo not drawn) [Lorglumide sodium salt] | -0.556 | 0.0228 | -0.478 | -0.52 | -0.482 | -0.502
9 | Cc1cccc(C)c1OCC(C)N (stereo not drawn) [Mexiletine hydrochloride] | -0.572 | -0.935 | -0.883 | -0.901 | -0.495 | -0.576
10 | Nc1cc(C(Cl)=C(Cl)Cl)c(S(N)(=O)=O)cc1S(N)(=O)=O [Clorsulon] | -0.372 | 0.212 | -0.73 | -0.454 | -0.454 | -0.586
11 | CCCCc1oc2ccccc2c1C(=O)c1cc(I)c(OCCN(CC)CC)c(I)c1 [Amiodarone hydrochloride] | 1.78 | 0.0569 | 0.251 | 0.182 | 2.45 | 1.95
12 | CCN(CC)CCOC(=O)C1(c2ccc([N+](=O)[O-])cc2)CCCC1 [Nitrocaramiphen hydrochloride] | -0.558 | 0.568 | -0.0743 | -0.278 | -0.346 | -0.0224
13 | CN(Cc1cc(Br)cc(Br)c1N)C1CCCCC1 [Bromhexine hydrochloride] | -0.251 | -1.52 | 0.328 | -0.199 | -0.159 | -0.552
14 | CNC(=C[N+](=O)[O-])NCCSCc1ccc(CN(C)C)o1 [Ranitidine hydrochloride] | -0.424 | 0.0515 | -1.03 | -1.05 | -0.524 | -0.559
15 | CCC(NC(C)C)C(O)c1ccc(O)c(O)c1 (stereo not drawn) [Isoetharine mesylate salt] | -0.174 | 0.0426 | 0.269 | -0.32 | -0.45 | -0.32
16 | Cc1c(N(C)CS(=O)(=O)O)c(=O)n(-c2ccccc2)n1C [Dipyrone] | -0.646 | -1.3 | -0.336 | -0.214 | -0.539 | -0.551
17 | CCc1cc(C(N)=S)ccn1 [Ethionamide] | -0.517 | -0.148 | -0.588 | 0.221 | -0.493 | -0.459
18 | Cc1cc2c(s1)Nc1ccccc1N=C2N1CCN(C)CC1 [Olanzapine] | 0.0572 | 1.62 | 0.197 | 0.311 | 0.151 | 0.615
19 | C[C@@H]1C[C@H]2[C@@H]3C[C@H](F)C4=CC(=O)C=C[C@]4(C)[C@@]3(F)[C@@H](O)C[C@]2(C)[C@@]1(O)C(=O)CO [Flumethasone] | -0.341 | -0.862 | -0.0225 | 0.117 | -0.194 | -0.317
20 | CCc1nn(CCCN2CCN(c3cccc(Cl)c3)CC2)c(=O)n1CCOc1ccccc1 [Nefazodone HCl] | 0.334 | 2.39 | 0.625 | 0.969 | 0.483 | 1.14
21 | CC(=O)NC[C@H]1CN(c2ccc(N3CCOCC3)c(F)c2)C(=O)O1 [Linezolid] | -0.619 | -0.712 | -0.597 | -0.713 | -0.583 | -0.674
22 | C[C@@H]1CCC[C@H](C)N1NC(=O)c1ccc(Cl)c(S(N)(=O)=O)c1 [Clopamide] | -0.569 | -1.24 | -0.626 | -0.712 | -0.503 | -0.648
23 | COc1ccc(C2CNC(=O)C2)cc1OC1CCCC1 (stereo not drawn) [Rolipram] | -0.493 | -0.432 | -0.586 | -0.445 | -0.453 | -0.525
